The panel holds about 83,000 compounds, 20% with a hit somewhere; the sample as a whole holds those more often.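 Plates (96-well) were seeded with cells, treated with compound at one concentration, and incubated for 48 hours before percent growth was determined.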 Unmarked numbers belong to inactive results. The source made the active and inactive calls. How the source made its calls: active means growth percent below 10; inactive means the rest.

Test in all cases: NCI-60 one-dose screen, 48 h (100 = growth as untreated, 0 = no growth, -100 = all killed)
Holding throughout (conditions): 10 µM unless noted

In assay [1] the test system is T-47D breast.
The test system of assay [2] is BT-549 breast.
Assay [3] has as its system MDA-MB-435 melanoma.
The test system of assay [4] is SW-620 colon.
The subject of assay [5] is MCF7 breast.
Assay [6] relates to HCT-116 colon.
The subject of assay [7] is HCC-2998 colon.
Assay [8] has as its system KM12 colon.

In the case of `COC(=O)c1ccc(NC(N)=NCC(C)(C)COc2ccc(C(F)(F)F)cc2)nc1`, the growth is 28.7% in assay [1]; 66.5% in assay [2]; 58.3% in assay [3]; 27.3% in assay [4]; 8.58% (active) in assay [5]; 0.764% (active) in assay [6]. Also, the growth is 2.3% (active) in assay [7] and 46.7% in assay [8].
As for `Cc1ccc2c(C3C(C#N)=C(N)Oc4cc5ccccc5cc43)cc(=O)oc2c1` (stereo not drawn), the growth in assay [1] is 35.9%; in assay [2] it was 47.9%; in assay [3] it was -48.2% (active); in assay [4] it was 27.1%; in assay [5], 17.9%; in assay [6], 15.9%. The growth in assay [7] is 58.9%; in assay [8], 24.1%.
As for `CN(C)c1ccc(/C=N/N=C(N)N)cc1`, the growth is 81.9% in assay [1]; 93.3% in assay [2]; -13.9% (active) in assay [3]; 37.4% in assay [4]; 31.9% in assay [5]; 52.8% in assay [6]. For the same compound, the results for the growth in assay [7] and in assay [8] were 68.2% and 42.6%, respectively.
For `COc1cc(Nc2ncccc2C(=O)Nc2nc3ccc(F)cc3s2)cc(OC)c1OC`, the growth in assay [1] is 36.2%; in assay [2], 89.3%; in assay [3], 21%; in assay [4], 96.8%; in assay [5], 94.9%; in assay [6], 13.8%. For the same compound, the growth in assay [7] is 84.7%; in assay [8] it was 78.9%.
As to `O=C(NCCNc1nccc(-c2c(-c3cccc(O)c3)nc3sccn23)n1)Nc1cc(C(F)(F)F)cc(C(F)(F)F)c1`, the growth in assay [1] is 72%; in assay [2], 87.6%; in assay [3], 9.9% (active); in assay [4], 73.5%; in assay [5] it was 67.5%; in assay [6], 66.3%. For the same compound, the growth in assay [7] was 65.5%; in assay [8], 43.1%.
With `COc1cc(NS(=O)(=O)c2ccc(N)cc2)ncn1`, the growth in assay [1] was 103%; in assay [2], 107%; in assay [3] it was 99.8%; in assay [4], 108%; in assay [5], 94.7%; in assay [6], 103%. The results for the growth in assay [7] and in assay [8] were 109% and 104%, respectively.
Take `COc1cc(NC(=O)C#Cc2ccccc2)c(OC)cc1Cl`: the growth is 71.1% in assay [1]; 51.3% in assay [2]; 59.3% in assay [3]; 23.9% in assay [4]; 22.6% in assay [5]; 21.9% in assay [6]. The growth was 90.9% in assay [7] and 49.7% in assay [8].
Regarding `O=S(=O)(CCN1CCOCC1)Nc1cc(-c2ccc3ncnc(Nc4ccc(F)c(Cl)c4)c3c2)cnc1Cl`, the growth was -32.6% (active) in assay [1]; -9.24% (active) in assay [2]; 6.92% (active) in assay [3]; 30.4% in assay [4]; 13.6% in assay [5]; 18.9% in assay [6]. In addition, the growth in assay [7] is 17.4%; in assay [8], 20.8%.
Turning to `CCN(CC)CCN1C(=O)c2c(c3c4ccccc4[nH]c3c3[nH]c4ccccc4c23)C1=O`, the growth was 81.8% in assay [1]; 83% in assay [2]; 95.6% in assay [3]; 46.9% in assay [4]; 62% in assay [5]; 67% in assay [6]. The results for the growth in assay [7] and in assay [8] were 53.1% and 85.2%, respectively.
As for `Cc1ccc(N(CC2=NCCN2)c2cccc(O)c2)cc1`, the growth was 98.5% in assay [1]; 89.7% in assay [2]; 100% in assay [3]; 102% in assay [4]; 93.9% in assay [5]; 101% in assay [6]. In addition, the growth is 103% in assay [7] and 104% in assay [8].
On to `O=[N+]([O-])c1cccc(C(c2ccccc2)c2ccccc2)c1`, for which the growth in assay [1] is 83.2%; in assay [2] it was 106%; in assay [3], 99.5%; in assay [4], 87.7%; in assay [5], 106%; in assay [6] it was 65.6%. Also, the values for the growth in assay [7] and in assay [8] were 92.5% and 87%, respectively.
Turning to `O=C(Nc1ccc(-n2ccc3c(NC(=O)c4ccccc4)ncnc32)cc1)Nc1ccc(Cl)c(Cl)c1`, the growth in assay [1] was 33.5%; in assay [2], 33.3%; in assay [3], 5.82% (active); in assay [4], -2.62% (active); in assay [5], 0.297% (active); in assay [6] it was -82.8% (active). For the same compound, the growth was 32.7% in assay [7] and -8.64% (active) in assay [8].
`O[C@@H]1CCO[C@H](c2ccc3ccccc3c2)C1`: the growth in assay [1] is 89.4%; in assay [2] it was 105%; in assay [3] it was 106%; in assay [4] it was 105%; in assay [5] it was 103%; in assay [6], 96.6%. In addition, the growth in assay [7] was 98.6%; in assay [8] it was 104%.
For `O=C(NC(=S)Nc1ccc(Cl)cc1)c1ccccc1`, the growth in assay [1] is 105%; in assay [2] it was 131%; in assay [3] it was 96.9%; in assay [4], 109%; in assay [5], 59.2%; in assay [6] it was 92.5%. Besides, the growth in assay [7] is 106%; in assay [8], 124%.
As to `CC1=C[S+](c2ccccc2)c2cccc3cc4ccccc4c1c23` (stereo not drawn), the growth in assay [1] is -51.9% (active); in assay [2] it was -10.9% (active); in assay [3], 0.153% (active); in assay [4], -13.4% (active); in assay [5], -49.9% (active); in assay [6] it was -87.6% (active). Moreover, the figures for the growth in assay [7] and in assay [8] were -89.4% (active) and -88% (active), respectively.
For `CCCCCn1ncc(-c2c(O)c(O)cc3c(O)c(-c4c(C)cc5c(-c6cnn(CCCCC)n6)c(O)c(O)cc5c4O)c(C)cc23)n1`, the growth in assay [1] was -5.48% (active); in assay [2], 7.18% (active); in assay [3], 17.1%; in assay [4], 18.5%; in assay [5] it was 4.84% (active); in assay [6], 3.24% (active). Further, the figures for the growth in assay [7] and in assay [8] were 0.112% (active) and 4.29% (active), respectively.
As for `Cc1cc(Nc2ccc(Cl)c(Cl)c2)nc(N)n1`, the growth is 79.5% in assay [1]; 94.4% in assay [2]; 98.3% in assay [3]; 97.7% in assay [4]; 84.4% in assay [5]; 86.4% in assay [6]. In addition, the growth in assay [7] is 113%; in assay [8], 91.3%.
With `CS(=O)(=O)OCC(COS(C)(=O)=O)C(c1ccccc1)c1ccccc1`, the growth is 100% in assay [1]; 97.3% in assay [2]; 105% in assay [3]; 99.3% in assay [4]; 101% in assay [5]; 95.9% in assay [6]. Further, the growth was 109% in assay [7] and 104% in assay [8].
Turning to `C[C@]12CC[C@@H]3c4ccc(O)c(N)c4CC[C@H]3[C@@H]1CC[C@@H]2O`, the growth in assay [1] is 124%; in assay [2], 99.3%; in assay [3], 108%; in assay [4], 122%; in assay [5], 116%; in assay [6], 89.9%. In addition, the growth is 120% in assay [7] and 103% in assay [8].
As for `O=C(Cn1c2ccccc2c2ccncc21)N/N=C/c1cc(O)c(O)c(O)c1`, the growth in assay [1] is 98.2%; in assay [2] it was 107%; in assay [3], 111%; in assay [4] it was 109%; in assay [5] it was 106%; in assay [6], 101%. Further, the values for the growth in assay [7] and in assay [8] were 105% and 95.3%, respectively.
On to `CCn1c(SC)nnc1-c1cc2c([nH]c3ccccc32)c(-c2cccc(O)c2)n1`, for which the growth in assay [1] is 10.8%; in assay [2], 29.4%; in assay [3], -32.4% (active); in assay [4], 33.1%; in assay [5], 13.8%; in assay [6], 13.2%. Also, the results for the growth in assay [7] and in assay [8] were 41.5% and 11.5%, respectively.
Regarding `OCc1cnccc1NC12CC3CC(CC(C3)C1)C2`, the growth in assay [1] is 89.4%; in assay [2], 110%; in assay [3] it was 105%; in assay [4], 103%; in assay [5], 101%; in assay [6], 99.6%. Besides, the growth in assay [7] was 105%; in assay [8], 103%.
Regarding `N#Cc1c(N)nc(Cl)c(C#N)c1C(=O)c1ccccc1`, the growth was 42.4% in assay [1]; 24.9% in assay [2]; 14.6% in assay [3]; 43.3% in assay [4]; 18.9% in assay [5]; 30.2% in assay [6]. Besides, the growth was 76.5% in assay [7] and 28% in assay [8].
For the compound `COc1cc(NC(C)CCCN2C(=O)c3ccccc3C2=O)c2ncccc2c1OC` (stereo not drawn), the growth in assay [1] is 66.8%; in assay [2], 91.2%; in assay [3], 92.1%; in assay [4], 84.7%; in assay [5] it was 41.8%; in assay [6], 84.5%. Besides, the figures for the growth in assay [7] and in assay [8] were 124% and 80.2%, respectively.
In the case of `COc1ccc(-n2c(-c3ccc(NC(=O)CCCl)cc3)nnc2-c2cc(OC)c(OC)c(OC)c2)cc1`, the growth is 25.3% in assay [1]; 66.6% in assay [2]; 54.9% in assay [3]; 54.5% in assay [4]; 23.2% in assay [5]; 35.7% in assay [6]. Further, the growth in assay [7] is 43.2%; in assay [8] it was 15.4%.
As for `O=C1c2ccccc2C(=O)c2c(NCCN=Cc3c(O)ccc4ccccc34)cccc21`, the growth in assay [1] is 75%; in assay [2], 106%; in assay [3], 96%; in assay [4] it was 79.3%; in assay [5] it was 72.6%; in assay [6], 45.5%. The growth in assay [7] was 95.7%; in assay [8], 89%.
Turning to `CCNC(=O)Oc1ccc(/C(=C(/CC)Cc2ccccc2)c2ccc(OCCN3CCOCC3)cc2)cc1`, the growth in assay [1] is 20.5%; in assay [2], 69.9%; in assay [3], 49.9%; in assay [4] it was 59.3%; in assay [5], 22.5%; in assay [6] it was 41.6%. The figures for the growth in assay [7] and in assay [8] were 79.5% and 37.3%, respectively.
For `O=C(NNC(=O)c1ccc([N+](=O)[O-])cc1)c1ccc([N+](=O)[O-])cc1`, the growth is 92% in assay [1]; 89.8% in assay [2]; 101% in assay [3]; 106% in assay [4]; 90.4% in assay [5]; 84.6% in assay [6]. In addition, the growth in assay [7] is 104%; in assay [8], 105%.
As to `CN[C@@H](CCCNC(N)=NC/C=C(/C)CCC=C(C)C)C(=O)N(C)[C@@H](CCCNC(N)=NCC=C(C)C)C(=O)N[C@H](C)[C@H](OS(=O)(=O)O)c1ccc(OS(=O)(=O)O)c(COS(=O)(=O)O)c1`, the growth in assay [1] is 98.1%; in assay [2], 107%; in assay [3] it was 113%; in assay [4] it was 108%; in assay [5] it was 97.7%; in assay [6], 101%. For the same compound, the figures for the growth in assay [7] and in assay [8] were 105% and 100%, respectively.
In the case of `Cc1nccc2c3ccc(OCc4cn(-c5ccc(Br)cc5)nn4)cc3n(CCCc3ccccc3)c12`, the growth in assay [1] is 104%; in assay [2], 53.5%; in assay [3], 18.7%; in assay [4] it was 2.21% (active); in assay [5], 12.5%; in assay [6], 30.6%. Further, the growth in assay [7] was 35.6%; in assay [8], 8.07% (active).
For the compound `CC1CCC(C(C)C)C(NN)C1` (stereo not drawn), the growth in assay [1] is 80.2%; in assay [2], 105%; in assay [3], 110%; in assay [4] it was 104%; in assay [5], 100%; in assay [6], 106%. For the same compound, the growth in assay [7] was 97.9%; in assay [8] it was 105%.
